This passage reports outcome and activation results from PubChem BioAssay (Tox21).

Records with an inconclusive call do not appear. Values without a mark were called inactive. Active and inactive are the calls of the source. Calls come from the whole dose curve.
% is set by controls: 0 for no effect and ±100 for the full control effect.

This test is described as follows: qHTS assay for small molecule agonists of the p53 signaling pathway (AID 651631). Note: nearly all actives have a fitted effect of over 15% in size. Particulars: HCT-116 p53RE-bla reporter, beta-lactamase FRET ratio, 16 h; series mostly up to 73.3 µM. The source says:
U.S. Tox21 Program National Center for Advancing Translational Sciences [NCATS] NIH Chemical Genomics Center [NCGC] U.S. Environmental Protection Agency [EPA] National Institutes of Environmental Health Sciences [NIEHS] National Toxicology Program [NTP] U.S. Food and Drug Administration [FDA] Tox21 Assay Overview: p53, a tumor suppressor protein, is activated following cellular insult, including DNA damage and other cellular stresses. The activation of p53 regulates cell fate by inducing DNA repair, cell cycle arrest, apoptosis, or cellular senescence. The activation of p53, therefore, is a good indicator of DNA damage and other cellular stresses. The CellSensor p53RE-bla HCT-116 cell line (Invitrogen) contains a stably integrated beta-lactamase reporter gene under control of the p53 response elements. The activation of the reporter gene under culture conditions can be detected by fluorescence intensity. This cell line was used to screen the Tox21 compound library in a 1536-well plate format and to identify agonists that activate the p53 signaling pathway.
Tox21 Assay Protocol Summary: The p53RE-bla cells were dispensed at 4,000 cells/5 ul/well in 1536-well black wall/clear bottom plates using a Multidrop dispenser. After the assay plates were incubated at a 37 C/5% CO2 incubator for 5 hours, 23 nL of compounds dissolved in DMSO, positive controls or DMSO only was transferred to the assay plate by a pin tool. The plates were incubated at 37 C for 16 hours. After 1 uL of LiveBLAzerTM B/G FRET substrate was added using a Flying Reagent Dispenser, the plates were incubated at room temperature for 2 hours, and fluorescence intensity was measured by an Envision plate reader.
Regarding `CCNC(=O)NCCCOc1cccc(CN2CCCCC2)c1`, the result was inactive. Consider `CCCCCCCC/C=C\CCCCCCCC(=O)OC[C@@H](O)[C@H]1OC[C@H](O)[C@H]1O`, for which the outcome was inactive.

As to `O=c1[nH]c(=O)c2[nH]c(=O)[nH]c2[nH]1`, the outcome was inactive. On the same count and under the same terms, next, `CCCCCC(=O)OCC`: “inactive”; `C[C@H]1O[C@H](O[C@H]2[C@H](O)[C@@H](O)[C@@H](O[C@H]3[C@H](O)[C@@H](O)[C@H](O)O[C@@H]3CO)O[C@@H]2CO)[C@H](O)[C@@H](O)[C@@H]1N[C@H]1C=C(CO)[C@@H](O)[C@H](O)[C@H]1O`: “inactive”; `Nc1ccc(S(=O)(=O)Nc2ccccn2)cc1`: “inactive”.

Turning to `C=C(C)C(=O)OC1CC(C)CC(C)(C)C1` (stereo not given), the result was inactive. As for `CCCOC(=O)CCCCC(=O)OCCC`, the result was inactive. As to `CC(C)c1ccccc1O`, the result was inactive. With `COCC(=O)Nc1c(I)c(C(=O)NCC(O)CO)c(I)c(C(=O)N(C)CC(O)CO)c1I` (stereo not given), the outcome was inactive. As to `COC(=O)CCC(=O)O`, the result was inactive. As for `CCOC(=O)OCC/C(SC(=O)OCC)=C(\C)N(C=O)Cc1cnc(C)nc1N`, the outcome was inactive.

As to `CCCCCCCCOC(C)=O`, the outcome was inactive. `Cc1cc(C)cc([N+](=O)[O-])c1`: the result was inactive.

`Nc1c(NC/C=C\COc2cc(CN3CCCCC3)ccn2)c(=O)c1=O`: the result was inactive. On to `NS(=O)(=O)c1ccccc1OC(F)(F)F`, for which the result was inactive.

On to `C[N+](C)(C)CC(O)CCl` (stereo not given), for which the outcome was inactive. As to `O=C(O)C(=O)Nc1cccc(-c2nn[nH]n2)c1`, the result was inactive. `CC(=O)N(CC(O)CO)c1c(I)c(C(=O)NCC(O)CO)c(I)c(C(=O)NCC(O)CO)c1I` (stereo not given): the outcome was inactive. The same measure, in the same setting: next, `CNCc1ccccc1`: “inactive”. Turning to `OC(CCN1CCCCC1)(c1ccccc1)c1ccccc1`, the result was inactive. Consider `C=CCCCCCCCCCCC`, for which the activation is -4.17% [at 8.3 µM]. As to `C=C(C)C(=O)OCCCCCCOC(=O)C(=C)C`, the result was inactive. With `C=C(C)[C@@H]1CC[C@@H](C)C[C@@H]1O`, the result was inactive. As for `C[C@H](CCC(=O)NCC(=O)O)[C@H]1CC[C@H]2[C@@H]3[C@H](O)C[C@@H]4C[C@H](O)CC[C@]4(C)[C@H]3C[C@H](O)[C@]12C`, the result was inactive. On to `O=C1CC[C@H](C(=O)N2CCCCC2)N1`, for which the result was inactive. For `CN(C)CCOCCN(C)CCO`, the result was inactive. For the compound `CCC1COC(=O)O1` (stereo not given), the result was inactive. As for `COc1cc(C=O)ccc1OC(=O)C(C)C`, the result was inactive. Same read-out and setting: next, `COc1cc2c3cc1Oc1cc(ccc1O)C[C@@H]1c4c(cc(OC)c(O)c4Oc4ccc(cc4)C[C@@H]3N(C)CC2)CC[N+]1(C)C`: “inactive”.

`Cc1cc(O)c2c(c1)C(=O)c1cccc(O)c1C2=O`: the outcome was inactive. Consider `O=C(O)c1ccccc1C(=O)OCc1ccccc1`, for which the result was inactive. On to `CCCCOC(=O)C(=O)OCCCC`, for which the result was inactive. Same read-out and setting: then `CC1=NN(c2ccc(S(=O)(=O)O)cc2)C(=O)C1N=Nc1ccccc1` (stereo not given), with “inactive”. Still for that read-out and setting: then `CO[Si](CCCS)(OC)OC`, with “inactive”; and `F[Si-2](F)(F)(F)(F)F`, with “inactive”. The same measure, in the same setting: then `CCS(=O)(=O)CCn1c([N+](=O)[O-])cnc1C`, with “inactive”; and `O=C(O)Cc1cccc(-c2cc(CCCCCCc3ccc(O[C@H]4O[C@H](CO)[C@@H](O)[C@H](O)[C@@H]4O)c(-c4cccc(CC(=O)O)c4)c3)ccc2O[C@H]2O[C@H](CO)[C@@H](O)[C@H](O)[C@@H]2O)c1`, with “inactive”; and `COC(OC)C(C)c1ccccc1` (stereo not given), with “inactive”.

On to `CC(C)CCO`, for which the outcome was inactive.
